Screens (PubChem)
Peg3 promoter: Peg3 promoter activity inhibition; actives 1.7% (n = 360,000); inhibition, % at 20 µM; AID 588405; HeLa PEG-Prom luciferase reporter, luminescence, overnight;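 active = inhibition of at least 50% at 20 µM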
Shn3 inh set2: reduces Shn3 3'UTR luciferase signal in osteoblasts; AID 588674; actives 0.52% (n = 360,000); Clone20 osteoblast Shn3 3'UTR firefly luciferase, 24 h; inhibition, % at 12.5 µM;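 active = mean inhibition of at least 75% with every replicate also reaching 75%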
CF NFkB inh: blocks PAF-induced NF-kB reporter in cystic fibrosis cells. KKLEB NF-kB-GFP reporter, GFP fluorescence overnight. inhibition, % at 5 µM. actives 0.86% (n = 360,000). AID 588850;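 active = at least 50% inhibition at 5 µM, scaled per plate between neutral and stimulator controls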;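 note: PAF is a Pseudomonas aeruginosa culture filtrate used as stimulus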
MITF TRPM1 inh: reduces MITF-dependent TRPM1 promoter luciferase signal | SK-MEL-5 TRPM1 promoter luciferase, 24 h | inhibition, % at 12.5 µM | actives 0.83% (n = 330,000);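 active = mean inhibition across replicates of 60% or more, whatever share of single replicates reaches that level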
KKLEB tox: reduces viability of KKLEB cystic fibrosis airway cells; activity change (cytotoxicity), % at 5 µM; actives 0.36% (n = 360,000); KKLEB CF airway cells viability, ATPlite luminescence, overnight; stronger effect = lower value; cells stimulated with P. aeruginosa culture filtrate; AID 602141;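 active = corrected activity change at or below -50% at 5 µM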
HIF-2a inh: inhibitors of HIF-2a. 786-0 RCC cells HIF-2a reporter, luciferase luminescence, overnight. inhibition, % at 18.8 µM. actives 0.72% (n = 360,000). AID 624352;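 active = inhibition of the luminescence signal of 40% or more relative to plate controls, in a single-dose primary screen at 18.75 µM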
Numbers stand for hits; n = inactive; x = no result given. In the library only some 2.7% were active in any assay of this set; here they are far more common.

SMILES	Peg3 promoter	Shn3 inh set2	CF NFkB inh	MITF TRPM1 inh	KKLEB tox	HIF-2a inh
CC1(C)CC(N2CCN(c3ccccc3)CC2)=CC(=[N+]2CCCC2)C1	n	86	n	n	n	n
O=C(NC(c1ccc(F)cc1)c1ccc2ccccc2n1)C1CCN(CCOc2ccc(Cl)cc2)CC1 (configuration not stated)	96	n	n	x	n	n
CN1CCN(c2ccc(CNC(=O)c3ccc(-c4ccc(F)c(F)c4)c4ccoc34)cc2)CC1	63	n	n	x	n	n
Cc1cc(CSc2ccccc2)ccc1NC(=O)c1ccc(Cl)c([N+](=O)[O-])c1	63.9	n	n	n	n	n
C1CC(=NN=C2CCSCC2)CCS1	n	n	n	n	n	n
Fc1cccc(CNc2ncnc3ccc(-c4ccc5c(c4)OCO5)cc23)c1	n	n	n	n	n	n
CC(C)c1ccc2c(c1)CCC1C(C)(CN)CCCC21C (configuration not stated)	108.6	n	n	98.0	n	n
COc1ccc(CN(C)C(=O)[C@H]2O[C@@H](n3ccc(=O)[nH]c3=O)[C@H](O)[C@@H]2O)cc1OC	n	n	n	x	n	n
O=C(O)c1ccc(Cl)c(S(=O)(=O)N(Cc2ccccc2)c2ccc(Cl)cc2)c1	n	n	n	n	n	n
COc1cc(Br)cc(/C=C/c2ccc3cccc(O)c3n2)c1OC	n	n	n	n	n	n
O=[N+]([O-])c1cc(-c2nc(-c3ccncc3)no2)ccc1Cl	105	n	n	n	n	n
C/C(=N\Nc1ncnc2sc(C)c(C)c12)c1ccccn1	83.9	88.7	n	66.9	n	n
Cn1ccnc1Sc1cc(NCCCO)c([N+](=O)[O-])c2nonc12	85	n	n	n	n	n
Fc1cccc(-c2nnn3c2nc(Cl)c2ccccc23)c1	106.7	n	n	n	n	n
CC(=O)Nc1ccc(NC(=O)CC(C)n2ccnc2)cc1 (configuration not stated)	n	n	n	n	n	n
Cc1ccc(C)c(Cn2nnc3c(=O)[nH]c(C(=O)NCc4ccco4)nc32)c1	n	n	n	n	n	n
CCc1c(C)nc2cc(-c3ccc(OC)c(OC)c3)nn2c1NCC1CC1	n	93	n	n	n	n
CC(=O)c1ccc(NC(=O)COC(=O)c2c3c(nc4ccccc24)/C(=C\c2cccs2)CCC3)cc1	56	n	n	n	n	n
CCOC1=C2[C@H](c3ccccc3)N(S(=O)(=O)c3ccc(C)cc3)C(C(C)(C)C)[C@H]2C(C#N)(C#N)C(C#N)(C#N)C1 (some centres not stated)	78	87	67	x	n	49
COC(=O)c1ccccc1Sc1ncnc2onc(C)c12	101	n	n	n	n	n
CC(=O)c1ccc(NC(=O)CSc2nc(C3CC3)nc3ccccc23)cc1	n	n	n	n	n	n
O=C(COC(=O)c1ccc(-n2cnnn2)cc1)Nc1cc(Cl)ccc1F	n	n	n	x	n	n
O=C(NNC(=O)c1ccccc1F)c1ccc(Cl)c(S(=O)(=O)N2CCOCC2)c1	n	n	n	n	n	n
COc1ccc(/C=C/C(=O)Oc2ccc(C)c(C)c2)cc1OC	n	n	n	n	n	n
O=C(CN(Cc1ccccc1)S(=O)(=O)c1ccc(F)cc1)NCc1cccnc1	n	n	n	n	n	n
SMILES	Peg3 promoter	Shn3 inh set2	CF NFkB inh	MITF TRPM1 inh	KKLEB tox	HIF-2a inh
COc1ccc(CC(=O)N(CCC2=CCCCC2)c2c(N)n(Cc3ccccc3)c(=O)[nH]c2=O)cc1OC	n	n	n	n	n	n
Nc1c(C(=O)Nc2ccc(S(=O)(=O)N3CCCC3)cc2)sc2nc3ccc(OC(F)(F)F)cc3cc12	n	n	n	83	n	n
COc1ccccc1NC(=O)c1oc2ccccc2c1NC(=O)c1cc(OC)c(OC)c(OC)c1	n	n	56	n	-58	n
COc1cc(/C=N/NC(=O)CCN2CCCCC2)ccc1O	n	n	n	n	n	n
OC(CNCCC1C=Nc2ccccc21)Cn1c2ccc(Cl)cc2c2cc(Cl)ccc21 (configuration not stated)	102.3	92.7	n	90.8	n	n
CCC(C)(C)NC(=S)Nc1ccc(-c2nc3ccc(C)cc3s2)cc1	n	n	n	n	n	n
COc1ccc(-c2nc(N/N=C(\C)c3ccc(O)cc3)c3ccccc3n2)cc1	n	n	56.2	n	n	n
Cc1cc(C(=O)Cn2cnc3cc(F)ccc3c2=O)c(C)n1C1CC1	n	92.9	n	n	n	n
